# Only a selection was taken, and the strongest signals are over-represented in it overall.
# B1: EULS2 M1 (Oryza sativa) (protein)
# chain: MVYCRANPNYAMTARNGAVVLAPANPKDEYQHWIKDMRWSTSIKDEEGYPAFALVNKATGQAIKHSLGQSHPVRLVPYNPEVMDESVLWTESRDVGNGFRCIRMVNNIYLNFDAFHGDKYHGGVRDGTDIVLWKLCEGDNQRWKIQPYYILEQKLISEEDLNSAVDHHHHHH
# Legend:
# Assay in all cases: glycan array binding signal (z-score within array); higher = stronger binding
# Conditions in all cases: glycan notation: IUPAC condensed, linker removed
# [1] = target: Fuc(a1-2)Gal(b1-3)GalNAc(a1-3)[Fuc(a1-2)]Gal(b1-4)Glc
# Procedure, shortened: (§1)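 Columns mapping to the same glycan were averaged after glycan names were converted to IUPAC-condensed notation. The data come from 3228 arrays in the Consortium for Functional Glycomics database, limited to those with an available protein sequence. Binding is reported as a within-array Z-score averaged across arrays of one protein sequence and across linkers.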
# [2] = target: Fuc(a1-2)Gal(b1-3)GlcNAc(b1-3)Gal(b1-4)Glc
# Procedure, shortened: as §1
# [3] = target: Fuc(a1-2)Gal(b1-3)GlcNAc(b1-3)[Gal(b1-4)GlcNAc(b1-6)]Gal(b1-4)Glc
# Procedure, shortened: as §1
# [4] = target: Fuc(a1-2)Gal(b1-4)GlcNAc(b1-3)[Fuc(a1-2)Gal(b1-4)GlcNAc(b1-6)]GalNAc
# Procedure, shortened: as §1
# [5] = target: Fuc(a1-2)Gal(b1-4)[Fuc(a1-3)]GlcNAc
# Procedure, shortened: as §1
# [6] = target: Fuc(a1-2)Gal6S(b1-4)Glc
# Procedure, shortened: as §1
# [7] = target: Fuc(a1-2)[Gal(a1-3)]Gal(b1-3)GlcNAc
# Procedure, shortened: as §1
# [8] = target: Fuc(a1-2)[Gal(a1-3)]Gal(b1-4)GlcNAc
# Procedure, shortened: as §1
# [9] = target: Fuc(a1-2)[GalNAc(a1-3)]Gal(b1-3)GlcNAc(b1-2)Man(a1-3)[Fuc(a1-2)[GalNAc(a1-3)]Gal(b1-3)GlcNAc(b1-2)Man(a1-6)]Man(b1-4)GlcNAc(b1-4)GlcNAc
# Procedure, shortened: as §1
# [10] = target: Fuc(a1-2)[GalNAc(a1-3)]Gal(b1-4)GlcNAc(b1-2)Man
# Procedure, shortened: as §1
# [11] = target: Gal(a1-3)Gal(b1-3)GlcNAc
# Procedure, shortened: as §1
# [12] = target: Gal(a1-3)Gal(b1-3)GlcNAc(b1-2)Man
# Procedure, shortened: as §1
# [13] = target: Gal(a1-3)Gal(b1-4)GlcNAc(b1-2)Man(a1-3)[Gal(a1-3)Gal(b1-4)GlcNAc(b1-2)Man(a1-6)]Man(b1-4)GlcNAc(b1-4)GlcNAc
# Procedure, shortened: as §1
# [14] = target: Gal(b1-3)GlcNAc(b1-3)Gal(b1-3)GlcNAc
# Procedure, shortened: as §1
# [15] = target: Gal(b1-3)[Fuc(a1-4)]GlcNAc(b1-2)Man
# Procedure, shortened: as §1
# [16] = target: Gal(b1-3)[Fuc(a1-4)]GlcNAc(b1-2)Man(a1-3)[Gal(b1-3)[Fuc(a1-4)]GlcNAc(b1-2)Man(a1-6)]Man(b1-4)GlcNAc(b1-4)[Fuc(a1-6)]GlcNAc
# Procedure, shortened: as §1
# [17] = target: Gal(b1-3)[Fuc(a1-4)]GlcNAc(b1-3)Gal(b1-3)[Fuc(a1-4)]GlcNAc
# Procedure, shortened: as §1
# [18] = target: Gal(b1-3)[Neu5Ac(a2-6)]GalNAc
# Procedure, shortened: as §1
# [19] = target: Gal(b1-4)GlcNAc(b1-2)Man(a1-3)[Gal(b1-4)GlcNAc(b1-2)Man(a1-6)]Man(b1-4)GlcNAc(b1-4)GlcNAc
# Procedure, shortened: as §1
# [20] = target: Gal(b1-4)GlcNAc(b1-2)Man(a1-3)[GlcNAc(b1-4)][Gal(b1-4)GlcNAc(b1-2)Man(a1-6)]Man(b1-4)GlcNAc(b1-4)GlcNAc
# Procedure, shortened: as §1
# [21] = target: Gal(b1-4)GlcNAc(b1-2)[Gal(b1-4)GlcNAc(b1-4)]Man(a1-3)[Gal(b1-4)GlcNAc(b1-2)[Gal(b1-4)GlcNAc(b1-6)]Man(a1-6)]Man(b1-4)GlcNAc(b1-4)GlcNAc
# Procedure, shortened: as §1
# [22] = target: Gal(b1-4)GlcNAc(b1-2)[Gal(b1-4)GlcNAc(b1-4)]Man(a1-3)[GlcNAc(b1-4)][Gal(b1-4)GlcNAc(b1-2)Man(a1-6)]Man(b1-4)GlcNAc(b1-4)GlcNAc
# Procedure, shortened: as §1
# [23] = target: Gal(b1-4)GlcNAc(b1-3)Gal(b1-3)GlcNAc
# Procedure, shortened: as §1
# [24] = target: Gal(b1-4)GlcNAc(b1-3)Gal(b1-4)GlcNAc(b1-3)Gal(b1-4)GlcNAc(b1-3)Gal(b1-4)GlcNAc(b1-2)[Gal(b1-4)GlcNAc(b1-3)Gal(b1-4)GlcNAc(b1-3)Gal(b1-4)GlcNAc(b1-3)Gal(b1-4)GlcNAc(b1-6)]Man(a1-6)[Gal(b1-4)GlcNAc(b1-3)Gal(b1-4)GlcNAc(b1-3)Gal(b1-4)GlcNAc(b1-3)Gal(b1-4)GlcNAc(b1-2)Man(a1-3)]Man(b1-4)GlcNAc(b1-4)[Fuc(a1-6)]GlcNAc
# Procedure, shortened: as §1
# [25] = target: Gal(b1-4)GlcNAc(b1-6)GalNAc
# Procedure, shortened: as §1
# [26] = target: Gal(b1-4)GlcNAc(b1-6)[Gal(b1-4)GlcNAc(b1-3)]GalNAc
# Procedure, shortened: as §1
# [27] = target: Gal3S(b1-3)[Fuc(a1-4)]GlcNAc
# Procedure, shortened: as §1
# [28] = target: Gal3S(b1-4)Glc6S
# Procedure, shortened: as §1
# [29] = target: Gal6S(b1-3)GlcNAc6S
# Procedure, shortened: as §1
# [30] = target: GalNAc(b1-3)Gal(a1-6)Gal(b1-4)Glc
# Procedure, shortened: as §1
# [31] = target: GalNAc(b1-4)GlcNAc(b1-3)GalNAc(b1-4)GlcNAc
# Procedure, shortened: as §1
# [32] = target: Glc(b1-4)Glc
# Procedure, shortened: as §1
# [33] = target: GlcA(b1-3)GlcNAc
# Procedure, shortened: as §1
# [34] = target: GlcNAc(b1-2)[GlcNAc(b1-4)]Man(a1-3)[GlcNAc(b1-4)][GlcNAc(b1-2)[GlcNAc(b1-6)]Man(a1-6)]Man(b1-4)GlcNAc(b1-4)[Fuc(a1-6)]GlcNAc
# Procedure, shortened: as §1
# [35] = target: GlcNAc(b1-3)Fuc
# Procedure, shortened: as §1
# [36] = target: GlcNAc(b1-3)Gal(b1-4)GlcNAc
# Procedure, shortened: as §1
# [37] = target: GlcNAc(b1-3)[GlcNAc(b1-6)]Gal(b1-4)GlcNAc
# Procedure, shortened: as §1
# [38] = target: Man(a1-3)[Man(a1-6)]Man(b1-4)GlcNAc(b1-4)GlcNAc
# Procedure, shortened: as §1
# [39] = target: Man(a1-6)Man
# Procedure, shortened: as §1
# [40] = target: Man(b1-4)GlcNAc
# Procedure, shortened: as §1
# [41] = target: Neu5Ac(a2-3)Gal(b1-3)GlcNAc
# Procedure, shortened: as §1
# [42] = target: Neu5Ac(a2-3)Gal(b1-3)[Neu5Ac(a2-6)]GalNAc
# Procedure, shortened: as §1
# [43] = target: Neu5Ac(a2-3)Gal(b1-4)Glc
# Procedure, shortened: as §1
# [44] = target: Neu5Ac(a2-3)Gal(b1-4)GlcNAc(b1-2)[Neu5Ac(a2-3)Gal(b1-4)GlcNAc(b1-6)]Man(a1-6)[Neu5Ac(a2-3)Gal(b1-4)GlcNAc(b1-2)Man(a1-3)][GlcNAc(b1-4)]Man(b1-4)GlcNAc(b1-4)GlcNAc
# Procedure, shortened: as §1
# [45] = target: Neu5Ac(a2-6)Gal(b1-4)GlcNAc(b1-2)Man(a1-3)[GlcNAc(b1-2)Man(a1-6)]Man(b1-4)GlcNAc(b1-4)GlcNAc
# Procedure, shortened: as §1
# [46] = target: Neu5Ac(a2-6)Gal(b1-4)GlcNAc(b1-3)Gal(b1-4)GlcNAc(b1-6)[Gal(b1-3)]GalNAc
# Procedure, shortened: as §1
# [47] = target: Neu5Ac(a2-8)Neu5Ac(a2-3)Gal(b1-4)Glc
# Procedure, shortened: as §1
# [48] = target: Neu5Gc(a2-6)Gal(b1-4)GlcNAc
# Procedure, shortened: as §1
# [49] = target: Neu5Gc(a2-8)Neu5Gc(a2-6)Gal(b1-4)GlcNAc
# Procedure, shortened: as §1
binder,measurement,setting,value
B1,glycan array binding signal (z-score),[1],-0.333
same,glycan array binding signal (z-score),[2],-0.208
same,glycan array binding signal (z-score),[3],-0.34
same,glycan array binding signal (z-score),[4],-0.457
same,glycan array binding signal (z-score),[5],-0.363
same,glycan array binding signal (z-score),[6],-1.48
same,glycan array binding signal (z-score),[7],0.694
same,glycan array binding signal (z-score),[8],-0.349
same,glycan array binding signal (z-score),[9],3.99
same,glycan array binding signal (z-score),[10],-1
same,glycan array binding signal (z-score),[11],3.45
same,glycan array binding signal (z-score),[12],-0.609
same,glycan array binding signal (z-score),[13],0.844
same,glycan array binding signal (z-score),[14],-0.334
same,glycan array binding signal (z-score),[15],1.75
same,glycan array binding signal (z-score),[16],1.19
same,glycan array binding signal (z-score),[17],3.42
same,glycan array binding signal (z-score),[18],1.39
same,glycan array binding signal (z-score),[19],-0.312
same,glycan array binding signal (z-score),[20],1.31
same,glycan array binding signal (z-score),[21],-0.584
same,glycan array binding signal (z-score),[22],0.188
same,glycan array binding signal (z-score),[23],-0.203
same,glycan array binding signal (z-score),[24],0.636
same,glycan array binding signal (z-score),[25],0.271
same,glycan array binding signal (z-score),[26],-0.195
same,glycan array binding signal (z-score),[27],-0.905
same,glycan array binding signal (z-score),[28],2.56
same,glycan array binding signal (z-score),[29],10.9
same,glycan array binding signal (z-score),[30],2.84
same,glycan array binding signal (z-score),[31],-0.842
same,glycan array binding signal (z-score),[32],2.81
same,glycan array binding signal (z-score),[33],0.171
same,glycan array binding signal (z-score),[34],2.74
same,glycan array binding signal (z-score),[35],-0.923
same,glycan array binding signal (z-score),[36],0.2
same,glycan array binding signal (z-score),[37],-0.56
same,glycan array binding signal (z-score),[38],3.41
same,glycan array binding signal (z-score),[39],3.16
same,glycan array binding signal (z-score),[40],-0.283
same,glycan array binding signal (z-score),[41],-0.972
same,glycan array binding signal (z-score),[42],0.067
same,glycan array binding signal (z-score),[43],-0.186
same,glycan array binding signal (z-score),[44],-0.305
same,glycan array binding signal (z-score),[45],-0.661
same,glycan array binding signal (z-score),[46],0.283
same,glycan array binding signal (z-score),[47],-0.26
same,glycan array binding signal (z-score),[48],0.007
same,glycan array binding signal (z-score),[49],-0.158

# From the supplement of paper PMC8728848
